The nature of assay [1]: ATG_NFI_CIS: Attagene CIS-FACTORIAL HepG2 Assay for human Nuclear Factor I (NFI) (AID 2282989). The following applies: HepG2 cis-regulatory reporter, NFI response element transcription; actives raise or lower the signal. The essentials:
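HepG2 cells transiently transfected with cis-element-driven multiplexed reporter transcription units, dosed for 24 h. Reporter mRNA quantified by RT-PCR, fluorescent labelling, HpaI digestion and capillary electrophoresis; bidirectional fit versus DMSO baseline.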

The target of assay [2] is Myc proto-oncogene protein (Homo sapiens) (UniProt P01106). As to the kind of experiment: ATG_Myc_CIS: Attagene CIS-FACTORIAL HepG2 Assay for human Myelocytomatosis (Myc) Proto-Oncogene Transcription Factor (AID 2282990). The following applies: HepG2, Attagene cis-reporter transcription factor activity; actives raise or lower the signal. In a few lines: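 Read-out: fluorescent reporter mRNA fragments resolved by capillary electrophoresis after RT-PCR. Human HepG2 liver cells carried transfected cis-element reporter units and were dosed for 24 h. Gain or loss of signal fitted relative to DMSO baseline.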
Chain of Myc proto-oncogene protein (Homo sapiens) (P01106 whole entry, looked up, the tested form may be a part): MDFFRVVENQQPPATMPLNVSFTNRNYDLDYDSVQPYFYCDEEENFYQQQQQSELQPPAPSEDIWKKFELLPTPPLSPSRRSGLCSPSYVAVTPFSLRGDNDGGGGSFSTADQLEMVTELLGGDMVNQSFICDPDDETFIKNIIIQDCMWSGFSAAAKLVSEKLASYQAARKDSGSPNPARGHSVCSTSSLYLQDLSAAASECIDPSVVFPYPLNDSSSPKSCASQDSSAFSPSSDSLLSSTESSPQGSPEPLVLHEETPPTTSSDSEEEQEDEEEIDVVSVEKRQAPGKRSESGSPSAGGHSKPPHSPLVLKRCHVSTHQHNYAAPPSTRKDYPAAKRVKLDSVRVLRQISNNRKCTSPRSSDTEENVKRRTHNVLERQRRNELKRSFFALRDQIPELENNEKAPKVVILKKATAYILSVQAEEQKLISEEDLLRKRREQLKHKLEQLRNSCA

Assay [3] in a line: ATG_NRF2_ARE_CIS: Attagene CIS-FACTORIAL HepG2 Assay for human Nuclear Factor Erythroid 2 Related Factor 2 (NFR2) response to Antioxidant Response Elements (ARE) (AID 2282992). Particulars: HepG2 Attagene ARE/NRF2 reporter, transcription factor activity; actives raise or lower the signal. In a few lines:
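Endogenous transcription factor activity read out as reporter transcript levels (RT-PCR plus capillary electrophoresis, fluorescence) in transiently transfected HepG2 cells. Measured at 24 h after dosing; gain or loss of signal fitted versus DMSO.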

Assay [4] can be described thus: ATG_Oct_MLP_CIS: Attagene CIS-FACTORIAL HepG2 Assay for human Octamer-Binding Transcription Factor (Oct) (AID 2282993). Particulars: HepG2 Attagene cis-factorial Oct reporter, mRNA; actives raise or lower the signal. In a few lines: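 HepG2 cells transiently transfected with cis-promoter-driven multiplexed reporter transcription units, dosed for 24 h. Reporter mRNA quantified by RT-PCR, fluorescent labelling, HpaI digestion and capillary electrophoresis; bidirectional fits versus DMSO baseline.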

Assay [5] deals with Cellular tumor antigen p53 (Homo sapiens) (UniProt P04637). The assay can be described thus: ATG_p53_CIS: Attagene CIS-FACTORIAL HepG2 Assay for human p53 Transcription Factor (AID 2282994). Particulars: HepG2 p53 cis-element reporter, Attagene mRNA; actives raise or lower the signal. In a few lines: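 Endogenous p53 activity read in transiently transfected HepG2 from a cis-element-driven reporter transcript after 24 h exposure. RNA reverse-transcribed, PCR-amplified, fluorescently labelled and sized by capillary electrophoresis; gain or loss fitted against DMSO baseline.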
Chain of Cellular tumor antigen p53 (Homo sapiens) (P04637 whole entry, looked up): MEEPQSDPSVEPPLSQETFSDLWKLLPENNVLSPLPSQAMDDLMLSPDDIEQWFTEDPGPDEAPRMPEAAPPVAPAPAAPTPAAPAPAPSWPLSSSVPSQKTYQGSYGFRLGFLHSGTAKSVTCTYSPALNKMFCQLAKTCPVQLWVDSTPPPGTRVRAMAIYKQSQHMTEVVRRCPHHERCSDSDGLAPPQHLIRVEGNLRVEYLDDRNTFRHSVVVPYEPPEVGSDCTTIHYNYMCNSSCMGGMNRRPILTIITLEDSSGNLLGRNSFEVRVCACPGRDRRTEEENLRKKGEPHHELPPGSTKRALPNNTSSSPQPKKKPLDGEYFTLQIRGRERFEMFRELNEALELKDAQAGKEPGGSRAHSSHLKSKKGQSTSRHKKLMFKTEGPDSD

Assay [6] concerns the target human Peroxisome Proliferator-activated Receptor alpha (PPARa), PPARA (gene 5465) (UniProt Q07869). The assay can be described thus: ATG_PPARa_TRANS: Attagene TRANS-FACTORIAL HepG2 Assay for human Peroxisome Proliferator-activated Receptor alpha (PPARa) (AID 2283001; active = hit-call score of the fitted dose curve at least 0.9, where 1 is the maximum). In a few lines:
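HepG2, transient MRTU transfection, 24 h treatment. RT-PCR → FAM labelling → capillary electrophoresis. Fit vs DMSO, positive direction.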

The nature of assay [7]: ATG_NF_kB_CIS: Attagene CIS-FACTORIAL HepG2 Assay for human Nuclear Factor Kappa B (NF-kB) (AID 2282991). Particulars: HepG2 Attagene cis-factorial NF-kB reporter mRNA; actives raise or lower the signal. In a few lines: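 DMSO served as negative control and baseline for bidirectional curve fitting. Transiently transfected HepG2 cells were dosed for 24 h, then reporter transcripts were measured by RT-PCR with capillary electrophoresis detection.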

Assay [8] concerns the target Retinoic acid receptor alpha (Homo sapiens) (UniProt P10276). As to the kind of experiment: ATG_RARa_TRANS: Attagene TRANS-FACTORIAL HepG2 Assay for human Retinoic Acid Receptor alpha (RARa) (AID 2283005; active = hit-call score of the fitted dose curve at least 0.9, where 1 is the maximum). The essentials: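 HepG2 transiently transfected with multiplex GAL4-UAS reporter units including a human RARa–GAL4 chimera; 24 h compound exposure. Reporter mRNA quantified by RT-PCR, 6-FAM labeling and capillary electrophoresis; gain of signal versus DMSO.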

Assay [9] concerns the target Nuclear receptor subfamily 1 group I member 2 (Homo sapiens) (UniProt O75469). The assay can be described thus: ATG_PXR_TRANS: Attagene TRANS-FACTORIAL HepG2 Assay for human Pregnane X Receptor (PXR) (AID 2283008; active = hit-call score of the fitted dose curve at least 0.9, where 1 is the maximum). In a few lines: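 Transactivation by exogenous PXR–GAL4 fusion measured as reporter transcript induction after 24 h compound treatment of transfected human HepG2 cells. Read-out via RT-PCR and capillary electrophoresis of labelled fragments, fitted upward relative to DMSO.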

For assay [10], the target named is human Retinoic Acid Receptor gamma (RARg), RARG (gene 5916) (UniProt P13631). The assay can be described thus: ATG_RARg_TRANS: Attagene TRANS-FACTORIAL HepG2 Assay for human Retinoic Acid Receptor gamma (RARg) (AID 2283009; active = hit-call score of the fitted dose curve at least 0.9, where 1 is the maximum;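 as to AC50: AC50 is for reporter induction above DMSO meaning RARg activation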). In a few lines: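 Transactivation of exogenous RARg-Gal4 fusion measured as reporter transcript induction after 24 h in transfected HepG2 cells. RNA reverse-transcribed, amplified, fluorescently labeled and resolved by capillary electrophoresis; increase relative to DMSO.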
Chain of human Retinoic Acid Receptor gamma (RARg), RARG (gene 5916) (P13631 whole entry, looked up, the tested form may be a part): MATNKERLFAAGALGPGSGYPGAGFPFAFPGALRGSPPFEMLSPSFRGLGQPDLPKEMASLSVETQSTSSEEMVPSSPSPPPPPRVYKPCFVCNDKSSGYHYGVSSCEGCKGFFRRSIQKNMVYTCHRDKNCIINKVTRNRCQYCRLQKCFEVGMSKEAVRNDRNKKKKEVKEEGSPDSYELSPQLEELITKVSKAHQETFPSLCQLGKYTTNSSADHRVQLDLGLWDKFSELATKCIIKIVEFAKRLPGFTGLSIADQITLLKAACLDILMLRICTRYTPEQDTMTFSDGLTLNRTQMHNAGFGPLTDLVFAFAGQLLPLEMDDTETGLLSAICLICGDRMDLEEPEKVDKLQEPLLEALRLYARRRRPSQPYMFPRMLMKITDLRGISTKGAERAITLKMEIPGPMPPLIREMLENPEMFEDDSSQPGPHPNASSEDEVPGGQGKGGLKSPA

Assay [11] concerns the target human RAR-related Orphan Receptor beta (RORb), RORB (gene 6096) (UniProt Q92753). The assay can be described thus: ATG_RORb_TRANS: Attagene TRANS-FACTORIAL HepG2 Assay for human RAR-related Orphan Receptor beta (RORb) (AID 2283010; active = hit-call score of the fitted dose curve at least 0.9, where 1 is the maximum). The essentials: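 Read-out is reporter mRNA induction, quantified by RT-PCR with fluorescent capillary electrophoresis, 24 h post-dose in transiently transfected HepG2 expressing exogenous NR-Gal4 chimera. Activity fitted upward versus DMSO.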

Assay [12] is described as follows: BSK_3C_TissueFactor: BioMAP Diversity Plus: 3C Assay for Tissue Factor Biomarker Activity (AID 2282997). The following applies: BioMAP 3C HUVEC, tissue factor biomarker readout; actives raise or lower the signal. The essentials: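 Tissue Factor measured by ELISA, 24 h after treatment of primary HUVEC in the BioMAP 3C setting.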
A short description of assay [13]: BSK_3C_uPAR: BioMAP Diversity Plus: 3C Assay for Urokinase-type plasminogen activator receptor (uPAR) Biomarker Activity (AID 2282998). The following applies: BioMAP 3C HUVEC, uPAR biomarker ELISA; actives raise or lower the signal. In a few lines: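 Human umbilical vein endothelial primary cells were exposed to test chemical for 24 h. Cell-surface uPAR was then quantified by ELISA, and responses were fitted bidirectionally against DMSO as negative control and baseline.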
For orientation: ELISA stands for enzyme-linked immunosorbent assay.

Assay [14] in a line: BSK_3C_VCAM1: BioMAP Diversity Plus: 3C Assay for Vascular cell adhesion molecule 1 (VCAM1) Biomarker Activity (AID 2282999). The following applies: BioMAP 3C HUVEC, VCAM1 ELISA, cytokine-stimulated; actives raise or lower the signal. In a few lines: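 HUVEC primary cells, 24 h compound exposure; VCAM-1 by ELISA; gain/loss of signal fitted bidirectionally vs DMSO baseline.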

Assay [15] is described as follows: BSK_4H_Eotaxin3: BioMAP Diversity Plus: 4H Assay for Eotaxin 3 Biomarker Activity (AID 2283000).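 As to outcome: CCL26 protein level quantified by ELISA in parallel with SRB cytotoxicity check.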 The following applies: primary human endothelial cells (HUVEC); actives raise or lower the signal. In a few lines: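 Eotaxin-3 (CCL26) levels were measured by ELISA in HUVEC primary cultures 24 h post-dosing. Gain or loss of signal was fitted in both directions, with DMSO serving as baseline and negative control.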

In assay [16] the target is human Peroxisome Proliferator-activated Receptor delta (PPARd), PPARD (gene 5467) (UniProt Q03181). As to the kind of experiment: ATG_PPARd_TRANS: Attagene TRANS-FACTORIAL HepG2 Assay for human Peroxisome Proliferator-activated Receptor delta (PPARd) (AID 2283002; active = hit-call score of the fitted dose curve at least 0.9, where 1 is the maximum). The essentials: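 Read-out: reporter mRNA induction, quantified by fluorescent RT-PCR products resolved by capillary electrophoresis. Human HepG2 liver cells carried transiently transfected Gal4-UAS reporter constructs with chimeric NR-Gal4 fusions. Cells were dosed for 24 h; DMSO served as baseline.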
Chain of human Peroxisome Proliferator-activated Receptor delta (PPARd), PPARD (gene 5467) (Q03181 whole entry, looked up, the tested form may be a part): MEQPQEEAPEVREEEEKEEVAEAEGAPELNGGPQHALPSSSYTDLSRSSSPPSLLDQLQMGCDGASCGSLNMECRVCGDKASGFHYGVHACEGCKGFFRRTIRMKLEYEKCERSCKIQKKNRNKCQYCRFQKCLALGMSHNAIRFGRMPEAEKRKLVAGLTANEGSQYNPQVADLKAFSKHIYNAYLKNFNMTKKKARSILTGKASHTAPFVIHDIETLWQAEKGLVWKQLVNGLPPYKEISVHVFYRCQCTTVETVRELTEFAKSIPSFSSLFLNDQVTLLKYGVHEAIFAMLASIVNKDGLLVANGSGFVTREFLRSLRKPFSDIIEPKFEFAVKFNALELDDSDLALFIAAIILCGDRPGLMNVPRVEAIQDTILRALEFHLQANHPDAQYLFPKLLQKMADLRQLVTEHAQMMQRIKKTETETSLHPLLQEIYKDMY

Read-out in assay [17]: Intercellular Adhesion Molecule 1 (ICAM1), ICAM1 (gene 3383)
The assay can be described thus: BSK_3C_ICAM1: BioMAP Diversity Plus: 3C Assay for Intercellular Adhesion Molecule 1 (ICAM1) Biomarker Activity (AID 2283003). The following applies: primary human endothelial cells (HUVEC); actives raise or lower the signal. The essentials:
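ELISA readout of ICAM1 in human umbilical vein endothelial cells in the 3C system, taken 24 h post-dose. Gain or loss of signal versus DMSO was fitted in both directions, with SRB total-protein staining run in parallel.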

The nature of assay [18]: BSK_3C_Proliferation: Cell Proliferation Assessment in the BioMAP Diversity Plus: 3C Assay (AID 2283006).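 As to AC50: potency may reflect either rise or fall in cell number versus DMSO.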 The following applies: primary human endothelial cells (HUVEC). The essentials:
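Proliferation as total protein: sulforhodamine B (0.1%) stain of TCA-fixed subconfluent human umbilical vein endothelial cells, absorbance 560 nm, 48 h after dosing. Activity fitted in both directions against DMSO baseline.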

Assay [19] addresses human Retinoic Acid Receptor beta (RARb), RARB (gene 5915) (UniProt P10826). As to the kind of experiment: ATG_RARb_TRANS: Attagene TRANS-FACTORIAL HepG2 Assay for human Retinoic Acid Receptor beta (AID 2283004; active = hit-call score of the fitted dose curve at least 0.9, where 1 is the maximum). The essentials:
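HepG2 cells were transiently transfected with GAL4-UAS reporter units that report activity of exogenous chimeric NR-Gal4 proteins, then exposed to compound for 24 h. Reporter mRNA was quantified by RT-PCR with capillary electrophoresis fluorescence, as gain of signal over DMSO.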

Assay [20] concerns the target Peroxisome proliferator-activated receptor gamma (Homo sapiens) (UniProt P37231). As to the kind of experiment: ATG_PPARg_TRANS: Attagene TRANS-FACTORIAL HepG2 Assay for human Peroxisome Proliferator-activated Receptor-gamma (PPARg) (AID 2283007; active = hit-call score of the fitted dose curve at least 0.9, where 1 is the maximum). In a few lines:
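Chimeric NR-Gal4 transactivation is measured in transiently transfected HepG2 cells by reporter mRNA induction at 24 h. Detection uses RT-PCR with fluorescent labelling and capillary electrophoresis; DMSO defines baseline.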

“And” between values parts separate entries of the source, which are not always exact repeats. Equal values may be shown once. Inconclusive results are not listed. The source made the active and inactive calls. The calls were made as follows, unless noted: active = hit-call score of the fitted dose curve at least 0.9, where 1 is the maximum; inactive = score below 0.9.

Chain of Peroxisome proliferator-activated receptor gamma (Homo sapiens) (P37231 whole entry, looked up, the tested form may be a part): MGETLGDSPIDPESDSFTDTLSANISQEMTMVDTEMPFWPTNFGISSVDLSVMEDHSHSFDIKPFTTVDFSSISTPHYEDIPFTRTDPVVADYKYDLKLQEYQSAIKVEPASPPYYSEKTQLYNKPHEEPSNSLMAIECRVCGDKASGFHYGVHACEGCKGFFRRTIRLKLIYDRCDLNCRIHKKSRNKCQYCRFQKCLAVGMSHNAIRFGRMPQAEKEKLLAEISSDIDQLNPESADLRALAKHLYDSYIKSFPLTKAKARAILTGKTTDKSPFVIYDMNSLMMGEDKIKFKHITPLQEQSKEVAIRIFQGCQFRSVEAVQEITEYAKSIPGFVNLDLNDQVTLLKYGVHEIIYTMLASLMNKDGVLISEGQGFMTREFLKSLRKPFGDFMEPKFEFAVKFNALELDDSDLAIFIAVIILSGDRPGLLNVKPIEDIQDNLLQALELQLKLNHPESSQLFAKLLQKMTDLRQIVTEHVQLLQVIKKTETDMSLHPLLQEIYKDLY
Chain of human Peroxisome Proliferator-activated Receptor alpha (PPARa), PPARA (gene 5465) (Q07869 whole entry, looked up): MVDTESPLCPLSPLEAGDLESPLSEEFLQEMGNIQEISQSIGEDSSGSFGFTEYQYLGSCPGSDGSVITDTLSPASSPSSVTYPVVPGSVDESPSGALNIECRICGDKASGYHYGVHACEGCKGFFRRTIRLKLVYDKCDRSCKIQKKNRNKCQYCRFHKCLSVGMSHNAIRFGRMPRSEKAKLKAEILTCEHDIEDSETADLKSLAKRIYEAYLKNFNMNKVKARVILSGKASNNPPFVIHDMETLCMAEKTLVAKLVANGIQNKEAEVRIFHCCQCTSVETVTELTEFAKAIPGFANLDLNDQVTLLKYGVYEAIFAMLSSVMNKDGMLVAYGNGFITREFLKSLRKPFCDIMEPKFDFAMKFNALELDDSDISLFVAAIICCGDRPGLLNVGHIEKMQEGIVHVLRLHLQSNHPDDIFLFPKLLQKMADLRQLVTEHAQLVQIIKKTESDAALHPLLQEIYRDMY
Chain of Retinoic acid receptor alpha (Homo sapiens) (P10276 whole entry, looked up, the tested form may be a part): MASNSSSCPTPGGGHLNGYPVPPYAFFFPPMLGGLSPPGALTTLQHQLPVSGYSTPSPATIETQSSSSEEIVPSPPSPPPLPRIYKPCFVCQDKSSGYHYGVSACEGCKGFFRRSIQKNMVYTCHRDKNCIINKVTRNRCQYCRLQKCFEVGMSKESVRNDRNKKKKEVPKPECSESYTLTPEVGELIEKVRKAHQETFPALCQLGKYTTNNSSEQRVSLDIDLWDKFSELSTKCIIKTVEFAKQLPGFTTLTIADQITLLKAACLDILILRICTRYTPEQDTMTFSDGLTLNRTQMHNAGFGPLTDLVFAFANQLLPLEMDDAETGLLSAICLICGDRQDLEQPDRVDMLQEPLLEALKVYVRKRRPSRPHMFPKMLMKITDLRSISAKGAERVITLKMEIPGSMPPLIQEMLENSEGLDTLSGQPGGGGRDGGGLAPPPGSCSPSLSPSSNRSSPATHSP
Chain of human RAR-related Orphan Receptor beta (RORb), RORB (gene 6096) (Q92753 whole entry, looked up, the tested form may be a part): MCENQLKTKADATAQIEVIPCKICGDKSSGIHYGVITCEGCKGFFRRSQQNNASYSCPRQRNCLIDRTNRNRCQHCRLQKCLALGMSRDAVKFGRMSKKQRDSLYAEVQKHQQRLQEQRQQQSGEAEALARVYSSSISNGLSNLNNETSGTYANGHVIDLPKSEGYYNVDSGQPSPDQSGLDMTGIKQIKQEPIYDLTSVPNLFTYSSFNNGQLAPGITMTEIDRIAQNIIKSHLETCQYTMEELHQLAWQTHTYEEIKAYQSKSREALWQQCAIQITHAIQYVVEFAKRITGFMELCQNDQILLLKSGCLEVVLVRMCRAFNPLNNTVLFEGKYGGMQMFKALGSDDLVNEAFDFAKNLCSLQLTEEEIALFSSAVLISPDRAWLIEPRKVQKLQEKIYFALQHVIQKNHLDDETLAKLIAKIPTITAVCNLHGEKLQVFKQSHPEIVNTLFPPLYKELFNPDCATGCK
Chain of Nuclear receptor subfamily 1 group I member 2 (Homo sapiens) (O75469 whole entry, looked up, the tested form may be a part): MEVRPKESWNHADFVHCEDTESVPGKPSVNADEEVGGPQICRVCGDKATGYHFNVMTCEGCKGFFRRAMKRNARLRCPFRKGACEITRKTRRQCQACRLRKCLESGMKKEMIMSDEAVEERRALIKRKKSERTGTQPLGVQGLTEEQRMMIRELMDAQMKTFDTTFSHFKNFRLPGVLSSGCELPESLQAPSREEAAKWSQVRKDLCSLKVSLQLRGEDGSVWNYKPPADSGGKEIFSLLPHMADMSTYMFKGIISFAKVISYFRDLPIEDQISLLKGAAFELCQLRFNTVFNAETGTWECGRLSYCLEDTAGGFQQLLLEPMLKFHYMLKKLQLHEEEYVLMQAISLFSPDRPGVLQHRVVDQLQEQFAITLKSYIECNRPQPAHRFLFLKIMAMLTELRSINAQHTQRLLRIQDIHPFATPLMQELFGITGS
Chain of human Retinoic Acid Receptor beta (RARb), RARB (gene 5915) (P10826 whole entry, looked up, the tested form may be a part): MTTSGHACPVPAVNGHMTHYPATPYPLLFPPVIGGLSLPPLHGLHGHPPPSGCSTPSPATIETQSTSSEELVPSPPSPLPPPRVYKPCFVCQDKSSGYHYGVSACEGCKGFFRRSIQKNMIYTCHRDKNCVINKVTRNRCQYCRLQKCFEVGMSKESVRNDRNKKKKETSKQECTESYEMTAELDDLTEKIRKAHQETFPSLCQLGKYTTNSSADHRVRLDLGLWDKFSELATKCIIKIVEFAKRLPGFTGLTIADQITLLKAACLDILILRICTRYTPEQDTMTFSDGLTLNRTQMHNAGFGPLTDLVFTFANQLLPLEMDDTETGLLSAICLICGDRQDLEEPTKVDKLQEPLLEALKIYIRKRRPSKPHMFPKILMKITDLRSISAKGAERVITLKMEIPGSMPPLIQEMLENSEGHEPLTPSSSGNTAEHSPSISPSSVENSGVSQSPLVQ

For `C=CCc1ccccc1O`, the molecule was classed as inactive in assay [1], in assay [2], in [3], in assay [4], in assay [5] and in assay [6].
`C[As+](C)(C)CC(=O)[O-]`: the result in [1], in assay [2], in [7], in [4], in assay [5] and in [8] was inactive. For the same molecule, the outcome in assay [9], in assay [10] and in assay [11] was inactive.
For the molecule `CC(C)=CC1C(C(=O)OCc2cccc(Oc3ccccc3)c2)C1(C)C` (centres undefined), the call in assay [1], in assay [2], in assay [3], in assay [4], in assay [5] and in [12] was inactive. Further, the result in assay [13], in assay [14], in assay [15], in assay [16], in assay [17] and in [8] was inactive. For the same molecule, the result in assay [11] was inactive. Moreover, the concentration at half-maximal activity (AC50) (as a rule, the concentration at which the activity in the assay is half-maximal) in assay [18] is 20 µM (active); in assay [9], 9.55 µM (active).
Consider `Cc1ccc2nc3sc(=O)sc3nc2c1`, for which the result in assay [1], in assay [7], in [5], in [12], in assay [6] and in assay [19] was inactive. The result in [8] and in assay [11] was inactive. Moreover, the AC50 in assay [2] is 6.38 µM (active); in assay [4], 6.95 µM (active); in [13], 3.43 µM (active); in [14], 7.59 µM (active); in [15] it was 5.95 µM (active); in [17] it was 7.74 µM (active). The AC50 is 7.3 µM (active) in assay [18], 2 µM (active) in assay [20], 6.31 µM (active) in assay [9] and 17.7 µM (active) in assay [10].
On to `Oc1cccc(-c2ccccc2)c1`, for which the AC50 in assay [1] is 139 µM (active); in assay [13], 20 µM (active); in assay [14], 37.1 µM (active); in assay [15] it was 20 µM (active); in [18] it was 27.2 µM (active); in assay [20] it was 34.6 µM (active). The molecule was called inactive in [2], in assay [7], in assay [4], in assay [5], in assay [12] and in assay [6]. The outcome in [16], in [17] and in assay [19] was inactive.
As for `O=[N+]([O-])c1cccc2ccccc12`, the result in [1], in [2], in [7], in assay [4], in [5] and in [12] was inactive. Further, the outcome in assay [13], in assay [14], in assay [15], in assay [6], in [17] and in assay [18] was inactive. Moreover, in assay [20], the outcome was inactive. Also, in assay [9], the concentration at half-maximal activity (AC50) was 30.4 µM (active).
In the case of `CC1(C)[C@H](C(=O)O[C@H](C#N)c2cccc(Oc3ccccc3)c2)[C@@H]1/C=C(\Cl)C(F)(F)F`, the call in assay [1], in assay [2], in [7], in assay [4], in assay [5] and in assay [12] was inactive. Further, the result in [13], in [14], in [15], in [16], in [17] and in assay [18] was inactive. Besides, the AC50 in assay [20] was 5.86 µM (active) and 4.64 µM (active).
As for `C=CCN=C=S`, the result in assay [1], in [2], in assay [7], in assay [4], in [5] and in assay [6] was inactive. In addition, the molecule was classed as inactive in assay [16], in [20], in assay [9] and in assay [11].
With `CN(N=O)C(N)=O`, the result in assay [1], in assay [2], in assay [7], in assay [4], in [5] and in assay [6] was inactive. The outcome in [20], in [9] and in assay [10] was inactive.
